# PubChem BioAssay (NCI)
# About 83,000 compounds went through this panel and 20% of them were active in at least one assay; those are over-represented in the sample as a whole.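 Interpretation: 100, growth as untreated; towards 0, rising growth inhibition; 0, no net growth; 0 to -100, cell death. Compounds scoring below 10 were considered active.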 Values without a mark were called inactive. Activity calls are given as the source filed them.
# How the values were obtained:
# Experiment in all cases: NCI-60 one-dose screen, 48 h (100 = growth as untreated, 0 = no growth, -100 = all killed)
# Settings in all cases: 10 µM unless noted
# [1] = test system: SK-MEL-2 melanoma
# [2] = test system: EKVX NSCLC
# [3] = test system: SN12C renal
# [4] = test system: UO-31 renal
# [5] = test system: TK-10 renal
# [6] = test system: ACHN renal
# [7] = test system: CAKI-1 renal
# [8] = test system: A498 renal
# [9] = test system: CCRF-CEM leukemia
# [10] = test system: MOLT-4 leukemia
# [11] = test system: RPMI-8226 leukemia
# [12] = test system: OVCAR-8 ovarian
# [13] = test system: OVCAR-5 ovarian
# [14] = test system: OVCAR-4 ovarian
# [15] = test system: SK-OV-3 ovarian
# [16] = test system: IGROV1 ovarian
# [17] = test system: OVCAR-3 ovarian
# [18] = test system: HS 578T breast
# [19] = test system: NCI/ADR-RES ovarian
Structure (SMILES),growth [1],growth [2],growth [3],growth [4],growth [5],growth [6],growth [7],growth [8],growth [9],growth [10] [%],growth [11],growth [12],growth [13],growth [14],growth [15],growth [16],growth [17],growth [18],growth [19]
NC(=S)Nc1cccc(NC(N)=S)c1,112%,101%,81.9%,70%,107%,96.3%,79.7%,101%,96.4%,89.7,109%,94%,104%,94.6%,126%,97.5%,88.5%,105%,97.6%
Cc1cc(C)n(-c2ccc3nnc(-c4ccccc4)n3n2)n1,114%,88.5%,94.2%,-77.9% (active),95%,104%,74.7%,107%,112%,–,119%,96.9%,128%,92.9%,128%,111%,91.6%,117%,76.1%
O=C(/C=C/c1ccc(O)c(O)c1)NC1CCOC1O (stereo not drawn),113%,97.1%,96.4%,80.4%,109%,104%,92.9%,109%,96.4%,96.3,97.4%,95.7%,114%,108%,94.8%,111%,103%,89.1%,105%
COc1cc2c(c(OC)c1OC)C(=O)CC(c1cccc(NC(=O)c3cccc([N+](=O)[O-])c3)c1)O2 (stereo not drawn),-10.4% (active),60.6%,29.2%,16.1%,71.7%,30.1%,22.1%,91.2%,11.5%,13.9,8.29% (active),10.2%,79.3%,27.1%,64.2%,27%,19.4%,25.1%,14.5%
COc1ccc(C(=O)Nc2n[nH]c(Nc3ccccc3)c2C#N)cc1,110%,90.1%,110%,90.7%,99.9%,99.3%,103%,108%,114%,–,133%,111%,97.6%,118%,119%,105%,111%,114%,109%
CN1CCN(Cc2ccc(C(=O)Nc3cccc(C#Cc4cccc5[nH]nc(N)c45)c3)cc2C(F)(F)F)CC1,-88.9% (active),-93.6% (active),-94.7% (active),-98.2% (active),-96% (active),-98.3% (active),-88.5% (active),-80.7% (active),-20% (active),–,-45.1% (active),-98.1% (active),-94.8% (active),-60.9% (active),-89.1% (active),-70.8% (active),-46.6% (active),-17.5% (active),-61% (active)
Cc1cnc(C(=O)NNc2nc3cc(F)ccc3n3c(C(=O)N4CC5CC(C4)N5)ccc23)cn1,53%,23.1%,32.1%,23.3%,41.2%,15.6%,23.1%,88.6%,17%,–,48.1%,20.2%,48.7%,38.4%,25.8%,39.9%,50.1%,62.9%,67%
CC(=O)N1CCN(Cc2ccc3c(NNC(=O)c4cnccn4)nc4cc(F)ccc4n23)CC1,43.5%,16.2%,21.4%,10.6%,30.3%,11%,13.1%,50.2%,9.27% (active),–,25.7%,17.2%,50.1%,32.6%,25%,28.2%,56.7%,56.3%,7.69% (active)
COCOc1cc2c(=O)c(C)c(C(=O)N[C@@H](Cc3ccccc3)C(O)C(=O)NCc3ccccc3)oc2cc1OC (stereo partly drawn),-2.79% (active),78.4%,42.7%,81.5%,88.8%,83.7%,50.5%,-6.29% (active),96.1%,87.8,67.3%,2.29% (active),92.5%,28.2%,22.8%,57.6%,65.4%,9.01% (active),88%
c1ccc(-c2csc(Nc3cccc(Nc4nc(-c5ccccc5)cs4)c3)n2)cc1,64.9%,37.7%,43.4%,32.3%,68.6%,36.2%,34.9%,85.5%,38.6%,13.7,49.3%,39.9%,64.5%,37.6%,97.5%,34.1%,53.2%,56.5%,26.1%
NS(=O)(=O)c1ccc(-n2cc(-c3cccc(NC(=O)c4cc(N5CCOCC5)cc(C(F)(F)F)c4)c3)nn2)cc1,61.9%,70.5%,35.1%,80.3%,86.3%,80.4%,57%,104%,93.9%,–,98.8%,5.31% (active),108%,48.3%,31.2%,72.9%,69%,47.9%,98.5%
